The source of these data is paper PMC4336329 (PLoS ONE, 2015).

In all, about 310,000 compounds went through this assay and about 14,000 (4.5%) showed an effect of 50% or more. The effect is printed as a negative number. This is one part of a sample in which strong results are shown more often than they occur.
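Further: peak tail current of the secondary pulse compared with the same well before compound.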

For this assay, the target named is human ether-à-go-go-related gene (hERG) potassium channel (human, UniProt Q12809). The experiment in a line: primary screen, population patch clamp on CHO cells stably expressing hERG; higher = less effect of the substance.
Sequence of human ether-à-go-go-related gene (hERG) potassium channel (Q12809 whole entry, looked up): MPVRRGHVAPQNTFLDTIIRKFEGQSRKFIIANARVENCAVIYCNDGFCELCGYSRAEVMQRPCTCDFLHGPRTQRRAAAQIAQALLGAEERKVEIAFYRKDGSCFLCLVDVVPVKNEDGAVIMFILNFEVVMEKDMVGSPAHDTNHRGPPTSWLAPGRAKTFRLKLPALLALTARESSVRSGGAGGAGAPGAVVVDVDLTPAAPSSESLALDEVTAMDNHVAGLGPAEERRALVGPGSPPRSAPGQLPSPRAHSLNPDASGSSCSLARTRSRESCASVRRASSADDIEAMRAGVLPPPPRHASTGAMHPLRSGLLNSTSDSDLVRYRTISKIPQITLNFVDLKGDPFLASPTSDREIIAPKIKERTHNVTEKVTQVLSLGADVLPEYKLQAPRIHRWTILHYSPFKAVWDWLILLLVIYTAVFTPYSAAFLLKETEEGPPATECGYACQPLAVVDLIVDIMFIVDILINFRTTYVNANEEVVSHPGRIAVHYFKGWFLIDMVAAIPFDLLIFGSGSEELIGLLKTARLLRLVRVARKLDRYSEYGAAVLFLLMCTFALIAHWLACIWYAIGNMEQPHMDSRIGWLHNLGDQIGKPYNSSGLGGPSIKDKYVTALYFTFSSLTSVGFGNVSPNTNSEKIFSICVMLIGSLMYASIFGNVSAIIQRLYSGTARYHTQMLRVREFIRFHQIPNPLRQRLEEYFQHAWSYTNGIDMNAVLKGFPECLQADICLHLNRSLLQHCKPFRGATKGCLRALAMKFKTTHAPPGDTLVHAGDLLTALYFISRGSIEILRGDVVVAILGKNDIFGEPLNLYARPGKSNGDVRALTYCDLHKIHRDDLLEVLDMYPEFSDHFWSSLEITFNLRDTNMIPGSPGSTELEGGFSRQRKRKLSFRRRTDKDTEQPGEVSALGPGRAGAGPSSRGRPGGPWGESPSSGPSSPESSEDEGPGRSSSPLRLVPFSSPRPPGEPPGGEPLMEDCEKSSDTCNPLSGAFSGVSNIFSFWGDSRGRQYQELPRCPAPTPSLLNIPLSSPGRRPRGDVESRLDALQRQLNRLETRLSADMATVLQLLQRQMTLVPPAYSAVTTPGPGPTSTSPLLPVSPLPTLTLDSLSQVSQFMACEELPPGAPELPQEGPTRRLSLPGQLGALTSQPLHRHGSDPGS
Regarding `O=C(O)CC(c1ccc(Cl)cc1)N1C(=O)CCC1=O` (centres unmarked), the “hERG current change (%, negative = inhibition) at 10uM” value is on record as -7.96%. In the case of `CCCCN(C)CCNC(=O)c1cc2c(-c3ccccc3F)nn(C)c2s1`, the “hERG current change (%, negative = inhibition) at 10uM” value is listed as -48%. For `COc1cccc(NC(=S)C(C#N)=C2N(C)c3ccccc3N2C)c1`, the “hERG current change (%, negative = inhibition) at 10uM” value is reported as 4.88%.

Turning to `Cc1ccccc1C(=O)N1CCC(C(=O)Nc2cccc(F)c2)CC1`, the “hERG current change (%, negative = inhibition) at 10uM” value stood at -3.49%. In the case of `Cc1c(Cl)cccc1NC(=O)CN1CCC(C(O)(c2ccccc2)c2ccccc2)CC1`, the “hERG current change (%, negative = inhibition) at 10uM” value is reported as -12.3%. Turning to `CSc1ccc(CN2CCC(n3nccc3NC(=O)CCCc3ccccc3)CC2)cc1`, the “hERG current change (%, negative = inhibition) at 10uM” value is on record as -82.5%. Consider `CCn1cc(CN2CCC(n3nccc3NC(=O)CCCc3ccccc3)CC2)c(C)n1`, for which the “hERG current change (%, negative = inhibition) at 10uM” value is on record as -28.4%. Regarding `O=C(CSc1nc2ccccc2o1)NC1CCCC1`, the “hERG current change (%, negative = inhibition) at 10uM” value is 16.5%.

Take `Cc1ccc(-n2nc3ccc(NC(=O)c4ccc5c(c4)OCO5)cc3n2)cc1`: the “hERG current change (%, negative = inhibition) at 10uM” value was determined as 7.8%. For the compound `c1csc(CNc2ncnc3sccc23)c1`, the “hERG current change (%, negative = inhibition) at 10uM” value is on record as -20.3%.

In the case of `CC1CCCN(C(=O)Cn2nnc(-c3ccccc3F)n2)C1` (centres unmarked), the “hERG current change (%, negative = inhibition) at 10uM” value came to 13.8%. The value for `COCCn1c(=S)[nH]c2cc(OC)c(OC)cc2c1=O` was 11%. The value for `N#CCSc1nc2ccccc2c(=O)n1CCCC(=O)NCc1ccco1` was -33.7%; that for `COCCCNCCCCOc1c(Cl)cc(C)cc1Br.O=C(O)C(=O)O` was -49.2%; that for `O=C(COc1ccccc1-c1ccccc1)NN=C1CCCC1` was -6.03%. For `CN1C(=O)C(C)(C)c2cc(S(=O)(=O)N3CCN(c4ccccc4F)CC3)ccc21`, the “hERG current change (%, negative = inhibition) at 10uM” value is on record as -3.03%. `COc1ccc(CCn2c(=S)[nH]c3ccc(N4CCOCC4)cc3c2=O)cc1OC`: the “hERG current change (%, negative = inhibition) at 10uM” value is recorded as 10.2%. Take `CCOC(=O)C1CCN(Cc2cc(C(C)C)c(O)c(C(C)C)c2)CC1`: the “hERG current change (%, negative = inhibition) at 10uM” value is recorded as -41.3%.

As for `COc1ccc(NC(=O)NCCCN2CCN(c3cc(C)ccc3C)CC2)cc1`, the “hERG current change (%, negative = inhibition) at 10uM” value is listed as -92.2%. Regarding `COc1ccccc1N(CC1CO1)S(=O)(=O)c1ccc(C)cc1` (centres unmarked), the “hERG current change (%, negative = inhibition) at 10uM” value is reported as 18.9%. Consider `COc1ccc(NS(=O)(=O)c2cccc(C(=O)NCC(c3ccc(OC)cc3)N3CCOCC3)c2)cc1` (centres unmarked), for which the “hERG current change (%, negative = inhibition) at 10uM” value is -26.1%.

For the compound `CC1CN(c2ncnc3c2cnn3-c2ccc(Cl)cc2)CC(C)O1` (centres unmarked), the “hERG current change (%, negative = inhibition) at 10uM” value was determined as 0.749%. The result for `Cc1cccc(N2CCN(C(=O)Cn3cnc4c3c(=O)n(C)c(=O)n4C)CC2)c1C` reads -26%. In the case of `COc1cc(-c2nnc(SCC3(c4ccc(Br)cc4)OCCO3)o2)cc(OC)c1OC`, the “hERG current change (%, negative = inhibition) at 10uM” value is given as -9.92%.

In the case of `Cc1ccc(C)c(CN2CCC(n3nnc4cc(F)ccc43)CC2)c1`, the “hERG current change (%, negative = inhibition) at 10uM” value is reported as -21.2%.

Turning to `CCN(CC)CCn1c(=S)[nH]c2ccc(Cl)cc2c1=O`, the “hERG current change (%, negative = inhibition) at 10uM” value is reported as -60.8%. `CCc1cc(Cn2nc(-c3ccccc3)cc2C(=O)O)on1`: the “hERG current change (%, negative = inhibition) at 10uM” value worked out at -1.7%. Consider `CCn1c2ccccc2c2cc(NC(=O)COC(=O)c3cc(OC)c(OC)cc3OC)ccc21`, for which the “hERG current change (%, negative = inhibition) at 10uM” value is -3.41%. As to `CC(=O)c1cccc(CN2CCCC(CCC(=O)NCc3ccc(F)c(F)c3)C2)c1` (centres unmarked), the “hERG current change (%, negative = inhibition) at 10uM” value is -74.7%. The value for `COc1ccc(C2=NOC(C(=O)N3CCOCC3)C2)cc1OC` (centres unmarked) was 11.6%. With `Cc1cc(C(=O)OCC(=O)NCc2ccc3c(c2)OCO3)c2ccccc2n1`, the “hERG current change (%, negative = inhibition) at 10uM” value was -27.5%.

Consider `O=C(Nc1cccc2nsnc12)c1ccc(-c2cccc(Cl)c2)o1`, for which the “hERG current change (%, negative = inhibition) at 10uM” value is reported as 10.4%.

In the case of `Cc1cccn2c(=O)c(C(=O)NC3CCCCC3)c(O)nc12`, the “hERG current change (%, negative = inhibition) at 10uM” value came to 31.3%. On to `O=C1CC2(CCN(C(=O)C(=O)c3c[nH]c4ccccc34)CC2)Oc2ccccc21`, for which the “hERG current change (%, negative = inhibition) at 10uM” value is -55.3%. Consider `CN1CC=C(/C=C/c2ccc(-c3ccccc3)cc2)CC1.Cl`, for which the “hERG current change (%, negative = inhibition) at 10uM” value is given as -50.1%. The value for `CCc1ccccc1NC(=O)CN1CCN(C(=O)CNC(=O)c2ccc(N3CCCC3=O)cc2)CC1` was -3.9%. Take `c1ccc(SCc2cn3cccnc3n2)nc1`: the “hERG current change (%, negative = inhibition) at 10uM” value is 15.1%. Consider `CCCCNC(=O)c1nn(-c2ccccc2OC)c(=O)c2ccccc12`, for which the “hERG current change (%, negative = inhibition) at 10uM” value is on record as -4.46%. As for `CCOc1ccc(-c2nnc3ccc(SCC(=O)NCc4ccco4)nn23)cc1`, the “hERG current change (%, negative = inhibition) at 10uM” value is given as -8.72%. The value for `Cc1cc(C)nc(/N=C(\N)Nc2ccc(CC(=O)OC(C)C)cc2)n1` was -67.6%; that for `O.c1ccc2c(CN3CCN(C4CCCCC4)CC3)c[nH]c2c1` was -18.2%; that for `CCOC(=O)c1sc(C)c(C(=O)NC2CCCCC2)c1N` was -4.79%.

On to `O=C(c1ccc(-n2cncn2)c([N+](=O)[O-])c1)N1CCN(S(=O)(=O)c2ccccc2Br)CC1`, for which the “hERG current change (%, negative = inhibition) at 10uM” value was -70.3%. As to `CN1CCCN(Cc2nc(-c3cccc(C(F)(F)F)c3)no2)CC1`, the “hERG current change (%, negative = inhibition) at 10uM” value is given as -60.2%.
